The record followed here is PubChem BioAssay (EPA / NIEHS).

Assay [1] in a line: ATG_Sox_CIS: Attagene CIS-FACTORIAL HepG2 Assay for human SRY-box transcription factor (SOX) (AID 2282960). The following applies: HepG2 Attagene cis-factorial SOX reporter, mRNA; actives raise or lower the signal. The gist of the method:
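HepG2, cis reporter units, 24 h exposure. Reporter mRNA: RT-PCR → FAM labelling → HpaI → CE fluorescence. Bidirectional fit vs DMSO.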

The target in assay [2] is Transcription factor Sp1 (Homo sapiens) (UniProt P08047). Put plainly: ATG_Sp1_CIS: Attagene CIS-FACTORIAL HepG2 Assay for human Specificity Protein 1 (Sp1) (AID 2282961). The following applies: HepG2 Sp1 cis-reporter transcription, actives raise or lower the signal. The gist of the method:
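Liver-derived HepG2 cells, cis-element reporter library, 24 h treatment; RNA isolated, cDNA amplified with reporter-specific primers, FAM-labeled fragments sized on capillary analyzer. DMSO baseline, bidirectional curve fit.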

A short description of assay [3]: ATG_SREBP_CIS: Attagene CIS-FACTORIAL HepG2 Assay for human Sterol Regulatory Element Binding (SREBP) (AID 2282962). The settings on record: HepG2 Attagene cis-factorial SREBP reporter, mRNA; actives raise or lower the signal. The gist of the method:
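Readout: fluorescent reporter-transcript peaks resolved by capillary electrophoresis after RT-PCR. Cells were human HepG2 carrying transfected cis-promoter reporter constructs, dosed for 24 h. Gain or loss of signal was fitted against DMSO controls.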

In assay [4] the target is Signal transducer and activator of transcription 3 (Homo sapiens) (UniProt P40763). Put plainly: ATG_STAT3_CIS: Attagene CIS-FACTORIAL HepG2 Assay for human Signal Transducer and Activator of Transcription 3 (STAT3) (AID 2282963). The settings on record: HepG2, Attagene cis-factorial STAT3 reporter transcription; actives raise or lower the signal. The gist of the method: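 Readout: fluorescent reporter mRNA fragments resolved by capillary electrophoresis. Setup: HepG2 transfected with MRTUs reporting endogenous transcription-factor activity, dosed 24 h. Gain or loss of signal fitted bidirectionally against DMSO control.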
Sequence of Signal transducer and activator of transcription 3 (Homo sapiens) (P40763 whole entry, looked up, the tested form may be a part): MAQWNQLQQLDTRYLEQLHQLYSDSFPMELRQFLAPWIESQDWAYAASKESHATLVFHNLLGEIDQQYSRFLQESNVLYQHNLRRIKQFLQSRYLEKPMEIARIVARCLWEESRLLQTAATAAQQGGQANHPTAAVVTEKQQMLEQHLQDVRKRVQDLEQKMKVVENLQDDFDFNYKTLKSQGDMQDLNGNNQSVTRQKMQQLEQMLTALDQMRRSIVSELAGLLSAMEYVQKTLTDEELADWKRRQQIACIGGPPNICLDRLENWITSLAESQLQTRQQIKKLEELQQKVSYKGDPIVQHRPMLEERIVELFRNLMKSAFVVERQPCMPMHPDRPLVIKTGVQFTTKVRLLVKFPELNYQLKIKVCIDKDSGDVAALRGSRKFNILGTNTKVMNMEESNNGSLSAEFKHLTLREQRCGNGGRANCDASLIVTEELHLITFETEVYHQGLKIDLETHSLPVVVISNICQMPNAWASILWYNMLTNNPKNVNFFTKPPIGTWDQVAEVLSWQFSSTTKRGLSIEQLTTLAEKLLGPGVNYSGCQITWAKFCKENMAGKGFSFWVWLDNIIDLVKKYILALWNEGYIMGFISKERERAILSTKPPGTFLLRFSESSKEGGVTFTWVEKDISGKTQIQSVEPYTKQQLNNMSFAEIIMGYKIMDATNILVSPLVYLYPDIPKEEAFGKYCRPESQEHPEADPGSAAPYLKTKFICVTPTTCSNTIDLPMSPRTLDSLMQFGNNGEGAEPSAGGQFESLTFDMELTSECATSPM

Assay [5] can be described thus: ATG_TA_CIS: Attagene CIS-FACTORIAL HepG2 Assay for human TA Basal Promoter (AID 2282964). The following applies: HepG2 Attagene CIS-factorial TA basal promoter reporter; actives raise or lower the signal. The gist of the method:
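Steps: transfect HepG2 with MRTUs; dose 24 h; isolate RNA, DNase-treat, reverse-transcribe; PCR and FAM-label reporter cDNA; digest with HpaI 2h at 37 C; run capillary electrophoresis. Activity fitted both directions against DMSO.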

A short description of assay [6]: ATG_TCF_b_cat_CIS: Attagene CIS-FACTORIAL HepG2 Assay for human T-Cell-Factor with beta-catenin (TCF/b-cat) (AID 2282965). The following applies: HepG2 TCF/beta-catenin cis-reporter transcription, actives raise or lower the signal. The gist of the method: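 Cells of the HepG2 line carry transiently transfected reporter units whose promoters respond to endogenous factors. Twenty-four hours post-dosing, reporter mRNA induction is measured by fluorescent RT-PCR and capillary electrophoresis, with DMSO as baseline.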

The nature of assay [7]: ATG_TAL_CIS: Attagene CIS-FACTORIAL HepG2 Assay for human TAL Basal Promoter (AID 2282966).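 Also: background control endpoint measuring basal TAL promoter reporter mRNA not a specific factor.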 The following applies: HepG2 Attagene cis-factorial TAL promoter reporter; actives raise or lower the signal. The gist of the method:
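Transiently transfected HepG2 (cis-regulated reporter units), 24 h treatment, mRNA read by fluorescent CE after RT-PCR; bidirectional fit, DMSO baseline.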

A short description of assay [8]: ATG_TGFb_CIS: Attagene CIS-FACTORIAL HepG2 Assay for human Transforming Growth Factor (TGF) (AID 2282967). The settings on record: HepG2 Attagene CIS TGFb reporter, mRNA transcription; actives raise or lower the signal. Put shortly: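 Cells were dosed for 24 hours, after which total RNA was reverse-transcribed and reporter sequences amplified, labeled and sized by capillary electrophoresis. Activity was fitted in both directions against DMSO.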

A short description of assay [9]: ATG_VDRE_CIS: Attagene CIS-FACTORIAL HepG2 Assay for human Vitamin D Receptor Element (VDRE) (AID 2282968). The settings on record: HepG2 VDRE cis-reporter transcription, actives raise or lower the signal. Put shortly:
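Transient MRTU transfection of HepG2, 24 h compound exposure. Readout: reporter transcripts via RT-PCR and capillary electrophoresis, fluorescence. Bidirectional fit vs DMSO.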

Assay [10] deals with Nuclear receptor subfamily 1 group I member 3 (Homo sapiens) (UniProt Q14994). Put plainly: ATG_CAR_TRANS: Attagene TRANS-FACTORIAL HepG2 Assay for human Constitutive Androstane Receptor (CAR) (AID 2282969; active = hit-call score of the fitted dose curve at least 0.9, where 1 is the maximum;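 also: activators raise reporter mRNA above DMSO so AC50 marks induction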). The settings on record: HepG2 Attagene TRANS-FACTORIAL CAR reporter. Put shortly:
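Transiently transfected HepG2, multiplex TRANS reporters (CAR-Gal4 chimera driving GAL4-UAS reporter). 24 h dosing. Readout: reporter transcript by RT-PCR + capillary electrophoresis, fluorescence intensity; positive direction vs DMSO.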

For assay [11], the target named is Estrogen receptor (Homo sapiens) (UniProt P03372). Put plainly: ATG_ERa_TRANS: Attagene TRANS-FACTORIAL HepG2 Assay for human Estrogen Receptor alpha (ERa) (AID 2282970; active = hit-call score of the fitted dose curve at least 0.9, where 1 is the maximum). The settings on record: HepG2 Attagene TRANS ERa GAL4 reporter, mRNA. Put shortly: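 One of 30 multiplexed endpoints from a HepG2 TRANS system, this one reports ERa-Gal4-driven reporter mRNA. Transcripts were quantified 24 hours post-dosing by fluorescent RT-PCR and capillary electrophoresis, with activity scored as induction over DMSO.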
Sequence of Estrogen receptor (Homo sapiens) (P03372 whole entry, looked up, the tested form may be a part): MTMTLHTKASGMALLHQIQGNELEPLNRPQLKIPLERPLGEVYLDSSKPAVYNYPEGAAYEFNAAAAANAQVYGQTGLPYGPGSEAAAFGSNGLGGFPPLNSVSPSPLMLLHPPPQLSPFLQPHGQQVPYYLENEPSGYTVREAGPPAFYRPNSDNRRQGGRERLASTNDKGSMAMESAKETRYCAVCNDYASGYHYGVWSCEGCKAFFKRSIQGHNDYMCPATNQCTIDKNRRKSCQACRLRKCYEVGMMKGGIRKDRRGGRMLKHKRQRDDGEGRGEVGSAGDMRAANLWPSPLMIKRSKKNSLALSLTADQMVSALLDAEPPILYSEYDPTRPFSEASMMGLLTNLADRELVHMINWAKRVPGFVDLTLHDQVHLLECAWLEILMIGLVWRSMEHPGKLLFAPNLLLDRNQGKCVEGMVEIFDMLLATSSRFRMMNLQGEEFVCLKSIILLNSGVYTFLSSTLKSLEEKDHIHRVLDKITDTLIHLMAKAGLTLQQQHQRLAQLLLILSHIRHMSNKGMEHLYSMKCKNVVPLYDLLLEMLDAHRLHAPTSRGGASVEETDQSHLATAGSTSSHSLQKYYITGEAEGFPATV

Assay [12] concerns the target X-box-binding protein 1 (Homo sapiens) (UniProt P17861). The experiment in a line: ATG_Xbp1_CIS: Attagene CIS-FACTORIAL HepG2 Assay for human X-box Binding Protein 1 (XBP1) (AID 2282972). The settings on record: HepG2 XBP1 cis-element reporter, Attagene multiplex; actives raise or lower the signal. Put shortly:
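Read-out: fluorescent reporter mRNA fragments resolved by capillary electrophoresis after RT-PCR. Human HepG2 liver cells carried transfected cis-promoter reporter units and were exposed to chemicals for 24 hours. Gain or loss of signal fitted relative to DMSO baseline.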

In assay [13] the target is Oxysterols receptor LXR-alpha (Homo sapiens) (UniProt Q13133). The experiment in a line: ATG_LXRa_TRANS: Attagene TRANS-FACTORIAL HepG2 Assay for human Liver X Receptor alpha (LXRa) (AID 2282980; active = hit-call score of the fitted dose curve at least 0.9, where 1 is the maximum). The following applies: HepG2 Attagene TRANS reporter, LXRa transactivation. Put shortly: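 HepG2 cells were transiently transfected with multiplexed reporter units driven by chimeric LXRa–GAL4 fusion proteins, then dosed for 24 h. Reporter mRNA was quantified by RT-PCR, fluorescent labelling and capillary electrophoresis; gain of signal fitted against DMSO baseline.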
Sequence of Oxysterols receptor LXR-alpha (Homo sapiens) (Q13133 whole entry, looked up, the tested form may be a part): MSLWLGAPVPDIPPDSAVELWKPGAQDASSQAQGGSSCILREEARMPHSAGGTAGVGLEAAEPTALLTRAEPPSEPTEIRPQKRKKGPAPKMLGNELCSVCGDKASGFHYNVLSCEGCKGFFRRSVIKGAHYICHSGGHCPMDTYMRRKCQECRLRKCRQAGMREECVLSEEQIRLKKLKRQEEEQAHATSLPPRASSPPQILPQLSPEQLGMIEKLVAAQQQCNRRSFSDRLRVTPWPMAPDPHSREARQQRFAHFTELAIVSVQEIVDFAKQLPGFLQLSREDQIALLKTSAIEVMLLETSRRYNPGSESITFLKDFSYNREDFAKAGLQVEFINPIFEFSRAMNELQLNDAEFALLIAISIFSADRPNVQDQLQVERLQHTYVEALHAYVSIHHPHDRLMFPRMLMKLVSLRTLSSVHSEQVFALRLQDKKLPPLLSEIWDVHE

Assay [14] has as its target Androgen receptor (Homo sapiens) (UniProt P10275). The experiment in a line: ATG_AR_TRANS: Attagene TRANS-FACTORIAL HepG2 Assay for human Androgen Receptor (AR) (AID 2282973; active = hit-call score of the fitted dose curve at least 0.9, where 1 is the maximum). The settings on record: HepG2 Attagene TRANS-FACTORIAL AR reporter transcription. The gist of the method:
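HepG2 cells transiently transfected with multiplexed GAL4-UAS reporter units and chimeric NR-Gal4 fusion; 24 h compound exposure. Reporter mRNA measured by RT-PCR, 6-FAM labelling, HpaI digestion and capillary electrophoresis; gain-of-signal fitted relative to DMSO baseline.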

The nature of assay [15]: ATG_M_19_TRANS: Attagene TRANS-FACTORIAL HepG2 Assay for M19 Transcription Factor (Internal Marker) (AID 2282974; active = hit-call score of the fitted dose curve at least 0.9, where 1 is the maximum). The settings on record: HepG2 Attagene TRANS-FACTORIAL M19 internal marker reporter. Put shortly:
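Transfected HepG2 (GAL4-UAS MRTUs), 24 h compound, TriZol RNA, DNase-treated RT, reporter PCR, FAM label, HpaI digest, CE fluorescence; gain vs DMSO.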

A short description of assay [16]: ATG_GAL4_TRANS: Attagene TRANS-FACTORIAL HepG2 Assay for GAL4 (Internal Marker) (AID 2282976; active = hit-call score of the fitted dose curve at least 0.9, where 1 is the maximum). The settings on record: HepG2 Attagene TRANS GAL4 internal marker reporter. The gist of the method: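 HepG2 cells transiently transfected with multiplexed GAL4-UAS reporter constructs were dosed for 24 h. Reporter mRNA was measured by RT-PCR, 6-FAM primer extension, HpaI digestion and capillary electrophoresis, and gain of signal was fitted relative to DMSO.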

In assay [17] the target is Glucocorticoid receptor (Homo sapiens) (UniProt P04150). Put plainly: ATG_GR_TRANS: Attagene TRANS-FACTORIAL HepG2 Assay for human Glucocorticoid Receptor (GR) (AID 2282978; active = hit-call score of the fitted dose curve at least 0.9, where 1 is the maximum;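 also: activators score as hits since higher reporter transcript over DMSO is fitted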). The following applies: HepG2 Attagene TRANS GR reporter, mRNA transcription. The gist of the method:
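After 24 h incubation with test chemical, transfected HepG2 cells were lysed for RNA; reporter cDNA was amplified, FAM-labelled, HpaI-digested and sized on a capillary analyser. Signal gain relative to DMSO was scored.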

In assay [18] the target is Bile acid receptor (Homo sapiens) (UniProt Q96RI1). The experiment in a line: ATG_FXR_TRANS: Attagene TRANS-FACTORIAL HepG2 Assay for Farnesoid X Receptor (FXR) (AID 2282979; active = hit-call score of the fitted dose curve at least 0.9, where 1 is the maximum;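 also: hits raise reporter mRNA above DMSO so AC50 marks FXR activation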). The following applies: HepG2 Attagene TRANS FXR-GAL4 reporter transcription. Put shortly: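 HepG2 cells transiently transfected with reporter constructs in which a chimeric FXR-GAL4 protein drives a GAL4-UAS reporter; 24 h compound exposure. Reporter mRNA measured by RT-PCR, FAM labelling, HpaI digestion and capillary electrophoresis; gain-of-signal versus DMSO.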

The target in assay [19] is Steroid hormone receptor ERR1 (Homo sapiens) (UniProt P11474). Put plainly: ATG_ERRa_TRANS: Attagene TRANS-FACTORIAL HepG2 Assay for human Estrogen-Related Receptor alpha (ERRa) (AID 2282971; active = hit-call score of the fitted dose curve at least 0.9, where 1 is the maximum). The settings on record: HepG2 Attagene TRANS reporter, ERRa transactivation. Put shortly:
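HepG2 cells transiently transfected with multiplexed GAL4-UAS reporter units reading chimeric ERRa-Gal4 activity; 24 h compound exposure. Reporter mRNA measured by RT-PCR, 6-FAM labelling, HpaI digest and capillary electrophoresis; gain of signal fitted versus DMSO baseline.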

Results filed as inconclusive are left out. Calls of active or inactive are those of the source. The calls were made as follows, unless noted: active = hit-call score of the fitted dose curve at least 0.9, where 1 is the maximum; inactive = score below 0.9.

Sequence of Glucocorticoid receptor (Homo sapiens) (P04150 whole entry, looked up): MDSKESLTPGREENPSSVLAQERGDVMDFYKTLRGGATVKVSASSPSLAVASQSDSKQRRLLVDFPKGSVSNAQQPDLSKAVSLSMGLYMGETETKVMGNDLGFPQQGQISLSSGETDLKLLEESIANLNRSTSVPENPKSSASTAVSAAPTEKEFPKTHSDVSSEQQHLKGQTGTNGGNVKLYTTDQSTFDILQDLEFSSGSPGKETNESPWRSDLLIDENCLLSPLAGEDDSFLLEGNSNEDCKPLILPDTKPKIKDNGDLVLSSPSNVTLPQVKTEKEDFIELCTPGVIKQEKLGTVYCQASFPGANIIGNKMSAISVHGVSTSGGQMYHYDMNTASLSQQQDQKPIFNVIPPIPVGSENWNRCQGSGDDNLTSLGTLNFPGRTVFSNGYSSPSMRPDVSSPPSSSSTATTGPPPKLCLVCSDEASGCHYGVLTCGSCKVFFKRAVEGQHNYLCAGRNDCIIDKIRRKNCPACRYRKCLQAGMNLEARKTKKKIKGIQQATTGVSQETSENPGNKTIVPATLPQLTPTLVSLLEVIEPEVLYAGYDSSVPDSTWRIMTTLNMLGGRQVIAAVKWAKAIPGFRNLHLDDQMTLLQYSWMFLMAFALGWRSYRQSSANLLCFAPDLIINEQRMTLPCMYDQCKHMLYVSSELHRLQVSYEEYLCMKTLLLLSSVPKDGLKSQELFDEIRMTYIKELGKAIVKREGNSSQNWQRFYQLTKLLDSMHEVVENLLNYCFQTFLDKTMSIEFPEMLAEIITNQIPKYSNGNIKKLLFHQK
Sequence of X-box-binding protein 1 (Homo sapiens) (P17861 whole entry, looked up, the tested form may be a part): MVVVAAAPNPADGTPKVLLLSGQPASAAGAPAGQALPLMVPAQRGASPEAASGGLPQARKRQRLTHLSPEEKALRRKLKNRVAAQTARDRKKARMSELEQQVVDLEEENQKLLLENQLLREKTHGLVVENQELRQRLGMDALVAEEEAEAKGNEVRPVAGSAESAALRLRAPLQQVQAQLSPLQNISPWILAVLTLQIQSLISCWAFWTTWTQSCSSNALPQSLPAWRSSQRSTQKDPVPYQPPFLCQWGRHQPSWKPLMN
Sequence of Transcription factor Sp1 (Homo sapiens) (P08047 whole entry, looked up, the tested form may be a part): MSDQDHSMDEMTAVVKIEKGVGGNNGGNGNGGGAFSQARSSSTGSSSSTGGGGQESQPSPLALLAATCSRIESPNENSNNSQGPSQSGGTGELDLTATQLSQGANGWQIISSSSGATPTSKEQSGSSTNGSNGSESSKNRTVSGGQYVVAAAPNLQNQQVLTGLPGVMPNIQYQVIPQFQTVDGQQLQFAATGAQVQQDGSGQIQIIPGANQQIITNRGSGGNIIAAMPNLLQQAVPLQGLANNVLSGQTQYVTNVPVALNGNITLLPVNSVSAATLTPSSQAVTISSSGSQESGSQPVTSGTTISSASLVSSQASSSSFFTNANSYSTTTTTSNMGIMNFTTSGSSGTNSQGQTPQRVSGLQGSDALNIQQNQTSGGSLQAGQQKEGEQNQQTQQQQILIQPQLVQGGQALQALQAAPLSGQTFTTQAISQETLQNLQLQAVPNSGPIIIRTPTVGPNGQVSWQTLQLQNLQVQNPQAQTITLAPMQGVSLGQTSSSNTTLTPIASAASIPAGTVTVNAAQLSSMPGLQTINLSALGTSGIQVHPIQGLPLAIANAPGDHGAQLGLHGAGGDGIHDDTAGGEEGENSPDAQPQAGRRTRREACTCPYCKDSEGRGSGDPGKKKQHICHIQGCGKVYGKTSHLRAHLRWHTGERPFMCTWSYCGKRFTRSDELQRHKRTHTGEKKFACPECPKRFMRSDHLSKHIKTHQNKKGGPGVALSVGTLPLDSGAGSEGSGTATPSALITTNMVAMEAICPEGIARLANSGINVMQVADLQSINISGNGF
Sequence of Androgen receptor (Homo sapiens) (P10275 whole entry, looked up, the tested form may be a part): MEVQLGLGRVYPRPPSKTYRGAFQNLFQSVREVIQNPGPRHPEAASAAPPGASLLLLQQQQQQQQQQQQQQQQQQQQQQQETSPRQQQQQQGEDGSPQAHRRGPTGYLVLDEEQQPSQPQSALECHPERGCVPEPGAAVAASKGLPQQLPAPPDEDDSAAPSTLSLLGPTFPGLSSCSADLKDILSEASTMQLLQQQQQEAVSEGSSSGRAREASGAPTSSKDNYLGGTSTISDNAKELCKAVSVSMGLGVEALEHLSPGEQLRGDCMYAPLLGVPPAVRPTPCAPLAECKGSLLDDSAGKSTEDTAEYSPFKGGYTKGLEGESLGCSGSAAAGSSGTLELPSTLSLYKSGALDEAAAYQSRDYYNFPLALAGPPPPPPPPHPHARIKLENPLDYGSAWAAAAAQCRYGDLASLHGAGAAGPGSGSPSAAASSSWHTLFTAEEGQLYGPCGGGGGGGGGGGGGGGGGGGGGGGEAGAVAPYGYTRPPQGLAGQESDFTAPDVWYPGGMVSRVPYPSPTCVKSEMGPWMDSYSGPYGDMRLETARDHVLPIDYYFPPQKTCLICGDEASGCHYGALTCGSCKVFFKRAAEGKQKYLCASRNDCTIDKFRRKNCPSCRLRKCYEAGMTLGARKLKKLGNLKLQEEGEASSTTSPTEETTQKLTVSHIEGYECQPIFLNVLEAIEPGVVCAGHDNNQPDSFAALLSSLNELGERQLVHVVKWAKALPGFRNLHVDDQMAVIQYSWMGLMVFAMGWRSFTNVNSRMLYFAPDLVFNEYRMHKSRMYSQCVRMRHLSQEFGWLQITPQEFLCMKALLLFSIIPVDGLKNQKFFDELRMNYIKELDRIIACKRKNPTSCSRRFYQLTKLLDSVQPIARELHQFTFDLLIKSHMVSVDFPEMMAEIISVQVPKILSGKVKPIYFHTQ
Sequence of Nuclear receptor subfamily 1 group I member 3 (Homo sapiens) (Q14994 whole entry, looked up, the tested form may be a part): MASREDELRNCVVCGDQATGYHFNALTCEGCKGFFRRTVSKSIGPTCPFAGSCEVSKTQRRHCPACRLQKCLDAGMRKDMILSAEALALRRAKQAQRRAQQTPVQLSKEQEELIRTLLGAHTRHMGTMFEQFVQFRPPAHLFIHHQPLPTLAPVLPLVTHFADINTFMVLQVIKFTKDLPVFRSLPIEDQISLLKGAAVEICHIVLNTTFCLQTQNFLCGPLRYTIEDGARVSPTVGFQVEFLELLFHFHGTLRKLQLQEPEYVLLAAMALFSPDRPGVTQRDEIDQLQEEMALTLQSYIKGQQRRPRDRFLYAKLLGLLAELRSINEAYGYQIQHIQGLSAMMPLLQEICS

As for `OCc1ccco1`, the call in assay [1], in assay [2], in assay [3], in [4], in [5] and in assay [6] was inactive. Also, the outcome in assay [7], in assay [8], in assay [9], in [10], in assay [11] and in [12] was inactive. Further, the result in [13] was inactive.
Regarding `COS(=O)(=O)c1ccc(C)cc1`, the compound was classed as inactive in [1], in assay [2], in [3], in assay [4], in [5] and in assay [6]. For the same compound, the compound was classed as inactive in assay [7], in [8], in assay [9], in assay [11], in assay [12] and in [14]. Also, the call in assay [15], in [16], in [17], in assay [18] and in assay [13] was inactive.
Consider `Nc1ccc(Cl)cc1C(=O)c1ccccc1`, for which the result in [1], in assay [2], in assay [3], in [4], in assay [7] and in [8] was inactive. Moreover, the outcome in assay [19], in assay [12], in [15], in [16] and in assay [17] was inactive. Besides, the AC50 (in general, the concentration at which the activity in the assay is half-maximal) was 21.8 µM (active) in [5], 39.6 µM (active) in assay [6], 16.6 µM (active) in assay [9] and 3.63 µM (active) in assay [11].
`CN(CCCC(=O)c1cccnc1)N=O`: the compound was called inactive in assay [1], in assay [2], in [3], in assay [4], in assay [5] and in [6]. Moreover, the call in assay [7], in assay [8], in assay [9], in assay [10], in assay [12] and in [14] was inactive. Further, the call in assay [15], in assay [17] and in assay [13] was inactive.
